Bioassay records (PubChem)
tim10-1 inh: inhibits growth of tim10-1 mutant yeast; 2.2% of 330,000 active; S. cerevisiae tim10-1 ts strain growth, BacTiter-Glo, 24 h; inhibition, % at 20 µM;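 active = inhibition of at least 40%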;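 note: mutant grown at 25 °C; 0% = DMSO wells with yeast and 100% = wells holding no yeast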
TIM10 inh: inhibits growth of TIM10 yeast strain; S. cerevisiae TIM10 strain growth, BacTiter-Glo luminescence, 24 h; inhibition, % at 10 µM; 1.4% of 330,000 active; AID 463195;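 active = inhibition of 40% or more at the single tested concentration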;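 note: wild-type TIM10 isogenic control strain grown at permissive 25 °C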
NLRP3 yeast inh: blocks the NALP3 inflammasome reconstituted in yeast; Yeast reconstituted NLRP3/ASC/caspase-1, beta-gal luminescence, 24 h; inhibition, % at 10 µM; 0.39% of 330,000 active; AID 2825;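 active = inhibition of 50% or more; inactive = inhibition below 50%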;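 note: plate controls were induced DMSO wells for no effect and uninduced yeast grown without galactose for full effect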
tim23-1 inh: tim23-1 yeast growth inhibition. AID 463212. 1.3% of 330,000 active. S. cerevisiae tim23-1 growth, BacTiter-Glo luminescence, 24 h. inhibition, % at 20 µM;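 active = growth inhibition of the mutant yeast at or above 50%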;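 note: temperature-sensitive mutant grown at 25 °C; plate controls were DMSO-treated mutant yeast for no effect and medium wells lacking yeast for full effect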
PfHsp90 yeast 2: reduces growth (ATP signal) of yeast expressing P. falciparum Hsp90 | S. cerevisiae expressing PfHsp90, BacTiter-Glo ATP, 48 h; yeast lacking PDR1 and PDR3 efflux regulators | inhibition, % at 9.4 µM | 0.32% of 310,000 active;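 active = every replicate shows inhibition above about 80%, whatever the replicate mean, limit read from the data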;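 note: 0% = DMSO neutral controls and 100% = 20 µM radicicol positive controls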
TIM10 conf: confirmation of TIM10 yeast growth inhibitors. inhibition, % at 10 µM. S. cerevisiae tim10 strain growth, BacTiter-Glo luminescence, 24 h. shares compounds with TIM10 inh. 63% of 4,600 active;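 active = inhibition of yeast growth at or above a set limit in either of two replicates at 10 µM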;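 note: this counterscreen used the strain with wild-type TIM10; 0% = yeast with DMSO and 100% = medium wells lacking yeast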
* = called active by the depositor. An excerpt weighted towards active compounds, which were near 3.7% of everything screened.

How did Cc1n[nH]c(C)c1CCOc1ccc(C(C)C)cc1 do in these assays?
tim10-1 inh: 36; TIM10 inh: 49*; NLRP3 yeast inh: 2; tim23-1 inh: 43; PfHsp90 yeast 2: -15; TIM10 conf: 30*

Results for CC(=O)c1cc2c(cc1NC(=O)Cc1ccsc1)OCO2 ?
tim10-1 inh: 14; TIM10 inh: 9; NLRP3 yeast inh: 31; tim23-1 inh: 29; PfHsp90 yeast 2: -59

Results for Cc1ccc(NC(=O)Cn2cccc2)cc1C ?
tim10-1 inh: -24; TIM10 inh: 6; NLRP3 yeast inh: 13; tim23-1 inh: 3; PfHsp90 yeast 2: 4

What do the screens show for `Cc1ccccc1-c1cn(-c2ccccc2)c(=S)[nH]1`?
tim10-1 inh: 16; TIM10 inh: 41*; NLRP3 yeast inh: 25; tim23-1 inh: 37; PfHsp90 yeast 2: 6; TIM10 conf: 51*

Results for CN1C[C@@H]2C(c3ccc(Cl)nc3)C3(c4ccccc4)CC2(C3)[C@H]1c1ccccc1 (stereo partly drawn) ?
tim10-1 inh: 17; TIM10 inh: 21; NLRP3 yeast inh: 14; tim23-1 inh: 24

How did NC(=S)N/N=C/c1ccc(-c2ccccc2)o1 do in these assays?
tim10-1 inh: 13; TIM10 inh: 27; NLRP3 yeast inh: 24; tim23-1 inh: 11; PfHsp90 yeast 2: -11

Results for CC(C)c1nc(NCc2ccccc2)c(C#N)c2c1CCCC2 ?
tim10-1 inh: 19; TIM10 inh: -6; NLRP3 yeast inh: 3; tim23-1 inh: -1; PfHsp90 yeast 2: 22

How did NC(=O)c1ccc(NC(=O)c2ccc(CN3CCOCC3)cc2)cc1 do in these assays?
tim10-1 inh: 5; TIM10 inh: 43*; NLRP3 yeast inh: 2; tim23-1 inh: 7; PfHsp90 yeast 2: -3; TIM10 conf: -3

How did O=C(Nc1ccccc1)C1=C[C@H](C2CC2)C[C@H](OCCCCO)O1 do in these assays?
tim10-1 inh: 14; TIM10 inh: 9; NLRP3 yeast inh: -5; tim23-1 inh: 23; PfHsp90 yeast 2: 1

What do the screens show for `Cc1cccc(Cn2c(=O)c3c(nc4n3CCCN4Cc3ccccc3)n(C)c2=O)c1`?
tim10-1 inh: 39; TIM10 inh: 55*; NLRP3 yeast inh: 12; tim23-1 inh: 37; PfHsp90 yeast 2: -4; TIM10 conf: 1

What do the screens show for `O=C(Nc1ccc2nc(-c3ccccc3)[nH]c2c1)c1ccco1`?
tim10-1 inh: 4; TIM10 inh: 50*; NLRP3 yeast inh: 17; tim23-1 inh: 44; TIM10 conf: 25

Results for CCOC(=O)c1cc(C(=O)OCC)c(=O)[nH]c1SCc1ccccc1 ?
tim10-1 inh: -19; TIM10 inh: -17; NLRP3 yeast inh: 6; tim23-1 inh: 22; PfHsp90 yeast 2: -23

Results for C/C(=N\NC(=S)NC(C)C)c1cccc([N+](=O)[O-])c1 ?
tim10-1 inh: 34; TIM10 inh: 42*; NLRP3 yeast inh: -17; tim23-1 inh: 37; PfHsp90 yeast 2: -27; TIM10 conf: 6

How did O=C(Nc1cccc(F)c1)C1CCCCC1 do in these assays?
tim10-1 inh: -6; TIM10 inh: 11; NLRP3 yeast inh: 8; tim23-1 inh: 23; PfHsp90 yeast 2: 24

How did O=C(Nc1cnn(Cc2ccc(Cl)c(Cl)c2)c1)C12CC3CC(CC(C3)C1)C2 do in these assays?
tim10-1 inh: 36; TIM10 inh: 56*; NLRP3 yeast inh: 20; tim23-1 inh: 22; PfHsp90 yeast 2: 24; TIM10 conf: 43*

How did Cc1ccc(Sc2ccc(CN3CCCC3)cc2[N+](=O)[O-])cc1 do in these assays?
tim10-1 inh: 17; TIM10 inh: 6; NLRP3 yeast inh: 36; tim23-1 inh: 18; PfHsp90 yeast 2: 23

What do the screens show for `COc1ccc(Cl)cc1NC(=O)CN(C)C(=O)c1cc2c(s1)CCCC2`?
tim10-1 inh: 35; TIM10 inh: 11; NLRP3 yeast inh: -3; tim23-1 inh: 46; PfHsp90 yeast 2: 5

Results for Cc1ccccc1-c1nc(CN2CCC(C(=O)NCc3cccs3)CC2)c(C)o1 ?
tim10-1 inh: 6; TIM10 inh: 14; NLRP3 yeast inh: 7; tim23-1 inh: 1; PfHsp90 yeast 2: 28

Results for O=C(N/N=C/c1ccccn1)c1cc(-c2ccc3ccccc3c2)n[nH]1 ?
tim10-1 inh: 27; TIM10 inh: 60*; NLRP3 yeast inh: 12; tim23-1 inh: 40; PfHsp90 yeast 2: -15; TIM10 conf: -23

How did Cc1ccc(S(=O)(=O)NCc2ccccc2C)cc1 do in these assays?
tim10-1 inh: 6; TIM10 inh: -11; NLRP3 yeast inh: 11; tim23-1 inh: 25; PfHsp90 yeast 2: -4

How did CC(C)(C)OC(=O)N1CCC[C@H]1c1nnc(SCc2ccccc2Cl)o1 do in these assays?
tim10-1 inh: 29; TIM10 inh: 14; NLRP3 yeast inh: 12; tim23-1 inh: 27; PfHsp90 yeast 2: -8

What do the screens show for `COc1cccc(NC(=O)c2ccc(CN3CCN(c4ccccc4)CC3)cc2)c1`?
tim10-1 inh: 27; TIM10 inh: 51*; NLRP3 yeast inh: 31; tim23-1 inh: 26; PfHsp90 yeast 2: -27; TIM10 conf: 21

How did COCCOC(=O)C1=C(C)NC(=O)NC1c1cccc2ccccc12 (stereo not drawn) do in these assays?
tim10-1 inh: 2; TIM10 inh: 51*; NLRP3 yeast inh: -9; tim23-1 inh: 3; PfHsp90 yeast 2: 0; TIM10 conf: -8

How did COc1ccc(C(=O)Nc2ccc(OCC(F)(F)C(F)F)c(C(F)(F)F)c2)cc1OC do in these assays?
tim10-1 inh: 37; TIM10 inh: 45*; NLRP3 yeast inh: 5; tim23-1 inh: 45; PfHsp90 yeast 2: -11; TIM10 conf: 12

How did O=C(Nc1ccc2c(c1)nc1n2CCOC1)c1ccccc1 do in these assays?
tim10-1 inh: 35; TIM10 inh: 63*; NLRP3 yeast inh: 10; tim23-1 inh: 44; PfHsp90 yeast 2: 3; TIM10 conf: 47*

What do the screens show for `COc1ccc([C@H]2CC(=O)C=C(/C=C/Cc3ccccc3)C2)cc1`?
tim10-1 inh: 38; TIM10 inh: 47*; NLRP3 yeast inh: 23; tim23-1 inh: 48; PfHsp90 yeast 2: -18; TIM10 conf: 47*

Results for CN1/C(=C\C(=S)NC(=O)c2ccccc2Cl)C(C)(C)c2ccccc21 ?
tim10-1 inh: 36; TIM10 inh: 40*; NLRP3 yeast inh: 24; tim23-1 inh: 50; PfHsp90 yeast 2: 0; TIM10 conf: 15

What do the screens show for `C#Cc1ccc([C@H]2C=C(C(=O)NCc3nc4ccccc4[nH]3)O[C@@H](OCc3ccc(CO)cc3)C2)cc1`?
tim10-1 inh: 13; TIM10 inh: 5; NLRP3 yeast inh: 4; tim23-1 inh: 24; PfHsp90 yeast 2: -10
